Measured values reported in PubChem BioAssay AID2284333 (EPA ToxCast).
Records with an inconclusive call do not appear. The source made the active and inactive calls. Rule for the calls: active = hit-call score of the fitted dose curve at least 0.9, where 1 is the maximum; inconclusive = response in the unintended direction; inactive = score below 0.9.

Each compound was assayed against rainbow trout Glucocorticoid Receptor (GR), nr3c1 (gene 100136786) (UniProt P49843) (assay: ATG_rtGR_EcoTox2: Attagene TRANS-FACTORIAL EcoTox-2 HepG2 Assay for rainbow trout Glucocorticoid Receptor (GR)).
Description: ATG_EcoTox2 is a cell-based, multiplexed assay created by modifying the existing Attagene TRANS-FACTORIAL system to include a panel of nuclear receptors from some or all the following species: human (Homo sapiens), african clawed frog (Xenopus laevis), rainbow trout (Oncorhynchus mykiss), japanese medaka (Oryzias latipes), and zebrafish (Danio rerio). The ECOTOX2-FACTORIAL format uses HepG2, a human liver cell line, with measurements taken at 24 hours after chemical dosing in a 24-well plate. ATG_rtGR_EcoTox2 is one of 29 assay components calculated in the ATG_EcoTox2 assay. It is designed to make measurements of mRNA induction, a form of inducible reporter, as detected with fluorescence intensity signals by Reverse transcription polymerase chain reaction (RT-PCR) and Capillary electrophoresis technology.The assay endpoint ATG_rtGR_EcoTox2 was analyzed in the positive analysis fitting direction relative to DMSO as the negative control and baseline of activity. Using a type of inducible reporter, measures of mRNA for gain-of-signal activity can be used to understand the reporter gene at the transcription factor-level as they relate to the gene for glucocorticoid receptor. Furthermore, this assay endpoint can be referred to as a primary readout, because this assay has produced multiple assay endpoints where this one serves a reporter gene function. To generalize the intended target to other relatable targets, this assay endpoint is annotated to the nuclear receptor intended target family, where the subfamily is steroidal.
Human liver HepG2 cells are transiently transfected with multiple reporter transcription units (MRTUs) in 6-well plates using FuGene 6 reagent (Roche; 3 ml FuGene/1 mg DNA). The MRTU constructs are regulated by a cis-regulating element (promoter). Each RTU expresses a GAL4-UAS that regulates the transcription of a nearby target reporter gene sequence. A major difference between the CIS and TRANS system is that in CIS activities of endogenous TFs are measured, whereas the TRANS assay evaluates changes in activities of exogenous, chimeric NR-Gal4 proteins. […] At the end of 24 hour incubation, total RNA was isolated using TriZol reagent (Invitrogen). The isolated RNA is then reverse-transcribed using oligo(dT) primer and Mo-MLV reverse transcriptase (Invitrogen) with DNAse I (Ambion) treatment for 30 min. The one-tenth of the produced cDNA was amplified by PCR using Taq DNA polymerase (Invitrogen) and two reporter sequence-specific primers. […] The fragments were purified using Qiaquick PCR columns (Qiagen), analyzed on an ABI 3130xL genetic analyzer (Applied Biosystems) with peak positions identified by using a set of X-rhodamine (ROX)-labeled MapMarker1000 molecular weight standards (BioVentures). […]

Sequence of rainbow trout Glucocorticoid Receptor (GR), nr3c1 (gene 100136786) (P49843 whole entry, looked up): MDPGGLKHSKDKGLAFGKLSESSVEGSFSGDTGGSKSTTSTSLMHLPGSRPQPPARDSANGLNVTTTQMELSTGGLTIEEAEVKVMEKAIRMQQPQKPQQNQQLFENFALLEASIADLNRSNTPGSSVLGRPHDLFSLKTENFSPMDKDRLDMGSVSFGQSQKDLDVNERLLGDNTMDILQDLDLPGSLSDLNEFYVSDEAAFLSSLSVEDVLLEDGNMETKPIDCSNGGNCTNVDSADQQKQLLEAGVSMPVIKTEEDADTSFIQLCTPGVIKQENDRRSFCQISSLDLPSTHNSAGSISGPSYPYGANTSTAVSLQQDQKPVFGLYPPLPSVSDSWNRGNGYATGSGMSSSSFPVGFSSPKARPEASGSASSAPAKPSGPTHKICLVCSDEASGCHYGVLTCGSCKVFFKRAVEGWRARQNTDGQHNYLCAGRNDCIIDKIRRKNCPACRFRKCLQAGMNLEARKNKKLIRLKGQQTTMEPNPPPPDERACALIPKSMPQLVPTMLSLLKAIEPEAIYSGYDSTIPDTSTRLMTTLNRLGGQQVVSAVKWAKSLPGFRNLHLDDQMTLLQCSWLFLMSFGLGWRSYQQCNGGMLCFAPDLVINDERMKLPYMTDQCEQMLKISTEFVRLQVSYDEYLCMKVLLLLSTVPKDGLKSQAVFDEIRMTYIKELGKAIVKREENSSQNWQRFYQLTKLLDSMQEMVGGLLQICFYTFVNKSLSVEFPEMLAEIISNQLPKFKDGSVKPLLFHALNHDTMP

Compound	outcome
O=S(=O)(O)C(F)(F)C(F)(F)C(F)(F)C(F)(F)C(F)(F)C(F)(F)F	inactive
CCCCOCN(C(=O)CCl)c1c(CC)cccc1CC	inactive
O=C(O)C(F)(F)C(F)(F)C(F)(F)C(F)(F)C(F)(F)C(F)(F)C(F)(F)F	inactive
[Cl][Sn]([c]1ccccc1)([c]1ccccc1)[c]1ccccc1	inactive
